Source: PubChem BioAssay
Rows were chosen to be rich in hits. Some 7.3% of all compounds tested hit in one or more screens of this group.
NPC1 promoter act: qHTS Assay for NPC1 Promoter Activators; 2.4% of 320,000 active; AID 485313, 2010; Huh7 NPC1 promoter luciferase reporter, 24 h; Potency, µM (series often up to 9.22 µM), usual class: activators; further: nearly all actives have a fitted effect of over 60% in size
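Luciferase expression driven by the NPC1 promoter was measured in stably transfected Huh7 cells after a 24 h compound incubation, using a luciferase reagent and a luminescence read.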
uPA surface inh: qHTS for Inhibitors of Cell Surface uPA Generation; cell surface uPA generation assay, qHTS; Potency, µM (series often up to 38.3 µM), actives largely listed as inhibitors; 0.31% of 330,000 active; AID 540303, 2011; active means well fitted inhibition curve with a large enough effect; inconclusive means small, poorly fitted or top-dose-only effect; inactive means no such curve, though single readings can be large or run the other way; tested in mouse RAW 264.7 cells; further: nearly all actives have a fitted effect of over 55% in size
ELG1 genotoxic: qHTS screen for small molecules that induce genotoxicity in human embryonic kidney (HEK293T) cells expressing luciferase-tagged ELG1; HEK293T ELG1-luciferase reporter, luminescence, 16 h; 1.3% of 330,000 active; Potency, µM (series often up to 46 µM), usual class: activators; AID 504466, 2011; further: nearly all actives have a fitted effect of over 60% in size
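16 hr compound incubation (37 °C, 5% CO2) of HEK293T cells carrying luciferase-tagged ELG1; luciferase then measured by ONE-Glo luminescence after 30 min at RT.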
FLuc modulator: qHTS profiling assay for firefly luciferase inhibitor/activator using purifed enzyme and Km concentrations of substrates (counterscreen for miR-21 project). Luciferin 4-monooxygenase (Photinus pyralis), P08659. purified FLuc, Km substrates, luminescence inhibition. Potency, µM (top dose mostly 57.5 µM), usual class: inhibitors. 6.9% of 360,000 active. AID 588342, 2011; further: nearly all actives have a fitted effect of over 55% in size
Target sequence (P08659 whole entry, looked up): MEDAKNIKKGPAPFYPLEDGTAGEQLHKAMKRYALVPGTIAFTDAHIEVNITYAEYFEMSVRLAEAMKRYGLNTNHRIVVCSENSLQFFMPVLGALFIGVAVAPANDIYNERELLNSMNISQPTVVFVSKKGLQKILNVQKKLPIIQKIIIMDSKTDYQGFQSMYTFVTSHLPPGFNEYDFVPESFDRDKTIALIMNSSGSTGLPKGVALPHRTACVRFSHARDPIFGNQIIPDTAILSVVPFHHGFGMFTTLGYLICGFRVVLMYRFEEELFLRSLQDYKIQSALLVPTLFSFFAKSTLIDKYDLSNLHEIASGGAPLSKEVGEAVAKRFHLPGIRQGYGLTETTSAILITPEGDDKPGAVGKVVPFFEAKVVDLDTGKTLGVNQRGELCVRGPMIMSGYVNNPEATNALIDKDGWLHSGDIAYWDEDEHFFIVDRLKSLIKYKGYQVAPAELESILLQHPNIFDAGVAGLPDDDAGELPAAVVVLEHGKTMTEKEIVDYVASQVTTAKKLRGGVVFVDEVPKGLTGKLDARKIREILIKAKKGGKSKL
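Biochemical qHTS of compounds, final roughly 60 µM downward over six points, against 10 nM purified firefly luciferase using Km concentrations of substrates (10 uM D-luciferin, 10 uM ATP) in Tris acetate pH 7.5 buffer; luminescence output.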
SMN2 splice up: qHTS Assay for Enhancers of SMN2 Splice Variant Expression | 2.8% of 210,000 active | Potency, µM (doses to about 46.1 µM), most hits filed as activators | HEK293 SMN2-luciferase splicing reporter, luminescence, 30-36 h; further: nearly all actives have a fitted effect of over 55% in size
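qHTS luciferase splicing reporter: luminescence rises when SMN2 exon 7 is included in transfected HEK293 cells. Compound exposure lasted 30-36 h at 37C, with 4.5 mM final sodium butyrate as control, followed by a ONE-Glo read.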
Rab9 promoter act: qHTS Assay for Rab9 Promoter Activators. Huh7 Rab9 promoter-luciferase reporter, luminescence, 24 h. Potency, µM (highest dose often 9.22 µM), usual class: activators. 2.8% of 320,000 active. AID 485297, 2010; further: nearly all actives have a fitted effect of over 60% in size
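Promoter activation is measured as luciferase luminescence in Huh7 cells stably transfected with a Rab9 promoter–luciferase construct, following 24 h compound exposure at 37 °C and 10 min reagent incubation at ambient temperature.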
Each line names hits and unclear results; the compound was inactive in the other large screens. Unless noted, the call rests on the fitted dose curve; in most records, active means well fitted curve in the direction sought with a large enough effect; inconclusive means small, poorly fitted or top-dose-only effect, or another doubt; inactive means no such curve, though single readings can be large; an effect the other way counts as inactive or inconclusive.

COc1ccc2c(c1)c1c(c(=O)n(-c3cccc(C)c3)c(=O)n1CC(=O)NCC1CCCO1)n2C (stereo not given)	none (no result: NPC1 promoter act, uPA surface inh, ELG1 genotoxic, SMN2 splice up, Rab9 promoter act)
COc1cc2c(cc1OC)CN(C(=O)c1ccc(Cl)c(S(=O)(=O)N3CCCC3)c1)CC2	none (no result: NPC1 promoter act, FLuc modulator, SMN2 splice up, Rab9 promoter act)
O=C(NC(=S)Nc1ccccc1)c1cc(-c2ccccc2)nc2ccccc12	none
CCN(CC)CCCNC(=S)Nc1ccc(Br)cc1	NPC1 promoter act inconclusive, ELG1 genotoxic 23µM, FLuc modulator 11µM, Rab9 promoter act inconclusive (no result: SMN2 splice up)
CC(C(=O)NCc1ccccn1)c1ccc([N+](=O)[O-])cc1 (stereo not given)	none
CC(=O)Nc1ccc2nc(-c3ccccn3)[nH]c2c1	NPC1 promoter act 3.5µM, ELG1 genotoxic inconclusive, FLuc modulator 19µM, SMN2 splice up 11µM, Rab9 promoter act 2.8µM
O=C(NCc1cccnc1)C(C(=O)c1ccc(F)cc1)n1ccccc1=O (stereo not given)	ELG1 genotoxic 18µM
S=C(Nc1ccc(Nc2ccccc2)cc1)NC1CCCCCC1	none
CC(C)OCCCNC(=O)c1ccc(Cn2c(=O)c3cccn3c3cccnc32)cc1	none (no result: NPC1 promoter act, uPA surface inh, ELG1 genotoxic, SMN2 splice up, Rab9 promoter act)
O=C(COc1ccc2oc(-c3ccco3)cc(=O)c2c1)N1CCCCC1	FLuc modulator 17µM
O=C(CN1CCN(Cc2ccccc2Cl)CC1)N/N=C/C=C/c1ccco1	none (no result: SMN2 splice up)
O=C(O)c1ccc(C(=O)O)c(C(=O)c2ccc(NC(=O)c3ccccc3)cc2)c1	FLuc modulator 19µM (no result: SMN2 splice up)
O=C(COC(=O)c1ccccc1[N+](=O)[O-])NC(=O)c1ccccc1	FLuc modulator 17µM (no result: SMN2 splice up)
C[C@H]1Cc2c(-c3ccccc3)nc3c(c2CO1)CN(C(=O)c1cc(I)ccc1F)CC3	none (no result: NPC1 promoter act, uPA surface inh, ELG1 genotoxic, FLuc modulator, Rab9 promoter act)
CCOc1ccc(/C=C2\N=C(c3cccs3)OC2=O)cc1OC	none (no result: uPA surface inh)
CC(C)[C@@H](CC(=O)N[C@@H]1CCCC[C@H]1C(=O)N[C@H](CC(=O)N[C@@H](CCC(=O)O)CC(=O)O)Cc1ccccc1)NC(=O)C[C@H](Cc1ccccc1)NC(=O)[C@@H]1CNCC[C@H]1N	none (no result: NPC1 promoter act, uPA surface inh, ELG1 genotoxic, FLuc modulator, Rab9 promoter act)
O=C(Nc1cccc(Cl)c1)C1CCN(c2nc3ccccc3nc2C(F)(F)F)CC1	none (no result: NPC1 promoter act, uPA surface inh, ELG1 genotoxic, SMN2 splice up, Rab9 promoter act)
O=C(/C=C/c1cn(-c2ccccc2)nc1-c1ccccc1)Nc1ccc(C(=O)O)cc1	FLuc modulator 0.85µM, Rab9 promoter act inconclusive (no result: SMN2 splice up)
CC(=O)c1cccc(NC(=S)NC(=O)c2ccc(Cl)cc2)c1	NPC1 promoter act inconclusive, ELG1 genotoxic inconclusive, FLuc modulator 13µM, SMN2 splice up 16µM, Rab9 promoter act inconclusive
Cc1ccc(C(=O)c2oc3nc(C)cc(C)c3c2N)cc1	FLuc modulator 13.5µM (no result: uPA surface inh)
Cc1c(C(=O)NCc2ccco2)sc2nc(-c3ccccc3)cn12	NPC1 promoter act inconclusive, uPA surface inh inconclusive, ELG1 genotoxic inconclusive, FLuc modulator 16.9µM, Rab9 promoter act inconclusive
CCC(=O)Nc1nc(C)c(-c2csc(Nc3ccccn3)n2)s1	NPC1 promoter act inconclusive, FLuc modulator 17µM, Rab9 promoter act inconclusive
O=C(Nc1cccc(-c2cn3ccccc3n2)c1)c1cc2ccccc2oc1=O	NPC1 promoter act inconclusive, FLuc modulator 1.5µM, SMN2 splice up inconclusive, Rab9 promoter act inconclusive
CCn1cc(Br)c(C(=O)Nc2sc3c(c2C(N)=O)CCCC3)n1	none (no result: SMN2 splice up)
COc1cc(C(=O)NCC(c2ccccc2)N(C)C)ccc1OCc1c(C)noc1C (stereo not given)	uPA surface inh 7.94µM (no result: SMN2 splice up)
Cc1csc(NC(=O)c2ccc(N3CCCC3=O)cc2)n1	NPC1 promoter act inconclusive, uPA surface inh 2.82µM, ELG1 genotoxic 0.651µM, FLuc modulator 1.9µM, SMN2 splice up 0.562µM, Rab9 promoter act 0.316µM
O=C(CSc1nc2ccccc2o1)c1ccc2c(c1)OCCO2	ELG1 genotoxic inconclusive, FLuc modulator 8.5µM, Rab9 promoter act inconclusive
CN(C)C(=O)c1ccc2c(c1[N+](=O)[O-])C(=O)c1ccccc1C2=O	NPC1 promoter act inconclusive, SMN2 splice up 11.2µM, Rab9 promoter act inconclusive
O=C(CSc1ncccn1)N1CCCc2ccccc21	none
COc1ccc(-n2nnnc2SCC(=O)c2ccc3c(c2)OCCO3)c(OC)c1	FLuc modulator inconclusive
CC(=O)N1c2ccc(S(=O)(=O)N3CCCCCC3)cc2CC1C(=O)NC(C)C (stereo not given)	none (no result: NPC1 promoter act, uPA surface inh, ELG1 genotoxic, SMN2 splice up, Rab9 promoter act)
O=C(Nc1ccccc1Br)c1ccc(N2CCCC2=O)cc1	NPC1 promoter act inconclusive, ELG1 genotoxic inconclusive, FLuc modulator 15.1µM, Rab9 promoter act 2.51µM (no result: SMN2 splice up)
COc1ccc(C2CC(c3cccs3)=NN2C(=O)CSc2nnnn2C)cc1OC (stereo not given)	none
O=C(NCCO)C(=O)Nc1c2c(nn1-c1ccc(F)cc1)CSC2	none (no result: NPC1 promoter act, uPA surface inh, ELG1 genotoxic, SMN2 splice up, Rab9 promoter act)
COc1ccc(CC(=O)Nc2sc3c(c2C(N)=O)CCCC3)cc1	none (no result: SMN2 splice up)
CCC(C(=O)OC)n1nnc2sc(-c3ccccc3)cc2c1=O (stereo not given)	FLuc modulator 19µM (no result: NPC1 promoter act, uPA surface inh, ELG1 genotoxic, Rab9 promoter act)
Cc1ccc(C(=O)Nc2ccc3c(c2)OCCO3)o1	NPC1 promoter act inconclusive, uPA surface inh inconclusive, ELG1 genotoxic 3.26µM, FLuc modulator 3.01µM, Rab9 promoter act inconclusive (no result: SMN2 splice up)
COc1ccc(-c2cnn(-c3ccccc3)c2N)cc1OC	none
Clc1ccccc1CN1CCN(/N=C/C=C/c2ccco2)CC1	FLuc modulator 24µM, Rab9 promoter act inconclusive (no result: SMN2 splice up)
O=C(Cc1ccc(Cl)cc1)OCc1nnc(-c2ccccc2)o1	none
CC(=O)Nc1ccc2nc(-c3cc(C)ccc3C)[nH]c2c1	FLuc modulator inconclusive (no result: NPC1 promoter act, uPA surface inh, ELG1 genotoxic, Rab9 promoter act)
Cc1cc(C)c(NC(=O)C(C)n2nnc3sc(-c4ccccc4)cc3c2=O)c(C)c1 (stereo not given)	none (no result: NPC1 promoter act, uPA surface inh, ELG1 genotoxic, Rab9 promoter act)
